Reference: the supplement of paper PMC9262897, “Low-cost anti-mycobacterial drug discovery using engineered E. coli” (Nature Communications, 2022)
Structures can show the parent of a compound that is named as a salt. ± gives the standard deviation of the averaged measurements.

test system: E. coli TESEC Mtb DapB; test: growth (OD600 after 10 h); higher = more growth (less inhibition); settings: arabinose induction (level): High; compound 0.1 mM; raw OD600 reference: median of DMSO wells […], cell-free background 0.041
Procedure: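 TESEC E. coli strains in which the native enzyme is deleted and replaced by arabinose-inducible Mtb Asd, DapB, CysH or TrpD, each grown in its selective medium. Strains were screened against the Prestwick library at 0.1 mM and 1% DMSO in 384-well format at low and high arabinose induction. Growth is read as OD600 after 10 h in triplicate.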

`CN(C)C(=O)Oc1cc(OC(=O)N(C)C)cc(C(O)CNC(C)(C)C)c1` (stereo not given) [Bambuterol hydrochloride] and `CCn1cc(C(=O)O)c(=O)c2cc3c(cc21)OCO3` [Oxolinic acid] are within error of each other in growth: 0.193 ± 0.02 for the first, 0.194 ± 0.0098 for the second.

`CC(=O)O[C@H]1C[C@H](O[C@H]2[C@@H](O)C[C@H](O[C@H]3[C@@H](O)C[C@H](O[C@H]4CC[C@@]5(C)[C@H](CC[C@@H]6[C@@H]5C[C@@H](O)[C@]5(C)[C@@H](C7=CC(=O)OC7)CC[C@]65O)C4)O[C@@H]3C)O[C@@H]2C)O[C@H](C)[C@H]1O[C@@H]1O[C@H](CO)[C@@H](O)[C@H](O)[C@H]1O` [Lanatoside C] and `C[C@]12CC[C@H](O)C[C@H]1CC[C@@H]1[C@@H]2C[C@@H](O)[C@]2(C)[C@@H](C3=CC(=O)OC3)CC[C@]12O` [Digoxigenin] are within error of each other in growth: 0.184 ± 0.021 for the first, 0.1864 ± 0.00095 for the second.

Going from `CN[C@@H]1C[C@@H](c2ccc(Cl)c(Cl)c2)c2ccccc21` [Indatraline hydrochloride] to `Cc1cc(C(C#N)c2ccc(Cl)cc2)c(Cl)cc1NC(=O)c1cc(I)cc(I)c1O` (stereo not given) [Closantel], the growth rises from 0.052 ± 0.0016 to 0.0896 ± 0.013.

`COc1cccc(C2(O)CCCCC2CN(C)C)c1` (stereo not given) [Tramadol hydrochloride] and `COc1ccc(C(=O)N2CCCC2=O)cc1` [Aniracetam] are within error of each other in growth: 0.188 ± 0.04 for the first, 0.214 ± 0.0098 for the second.

`NC(=O)CN1CCCC1=O` [Piracetam] and `CCC1(c2ccc(N)cc2)CCC(=O)NC1=O` (stereo not given) [Glutethimide, para-amino] are within error of each other in growth: 0.202 ± 0.0067 for the first, 0.189 ± 0.0071 for the second.

Going from `Fc1ccc(C(OCCN2CCN(CCCc3ccccc3)CC2)c2ccc(F)cc2)cc1` to `CC[N+]1(C)CCCC(OC(=O)C(O)(c2ccccc2)c2ccccc2)C1` (stereo not given) [Pipenzolate bromide], the growth rises from 0.0461 ± 0.00026 to 0.234 ± 0.013.

Compared with `CC[C@@H](CO)NC(=O)[C@@H]1C=C2c3cccc4[nH]cc(c34)C[C@H]2N(C)C1` [Methylergometrine maleate], `CN1[C@@H]2CC[C@H]1C[C@@H](OC(=O)[C@H](CO)c1ccccc1)C2` [Hyoscyamine (L)] is higher in growth: 0.129 ± 0.028 for the first, 0.191 ± 0.014 for the second.

`C#C[C@]1(O)CC[C@H]2[C@@H]3CCC4=CC(=O)CCC4=C3C=C[C@@]21CC` [Gestrinone] and `C[C@@H]1O[C@@H](O[C@@H]2C=C3CC[C@@H]4[C@H](CC[C@]5(C)[C@@H](c6ccc(=O)oc6)CC[C@]45O)[C@@]3(C)CC2)[C@H](O)[C@H](O)[C@H]1O` [Proscillaridin A] are within error of each other in growth: 0.179 ± 0.015 for the first, 0.163 ± 0.004 for the second.

Going from `CC(=O)OCC(=O)[C@H]1CC[C@H]2[C@@H]3CC[C@H]4C[C@H](O)CC[C@]4(C)[C@H]3C(=O)C[C@]12C` [Alfadolone acetate] to `CC1C=CC=CCCC=CC=CC=CC=CC(OC2OC(C)C(O)C(N)C2O)CC2OC(O)(CC(O)C(O)CCC(O)CC(O)CC(O)CC(=O)OC(C)C(C)C1O)CC(O)C2C(=O)O` (stereo not given) [Nystatine], the growth rises from 0.137 ± 0.0076 to 0.295 ± 0.013.

`O[C@@H]1CCCC[C@H]1N1CCC(c2ccccc2)CC1` [L(-)-vesamicol hydrochloride] and `CN1[C@@H]2C[C@@H](OC(=O)[C@H](CO)c3ccccc3)C[C@H]1[C@@H]1O[C@@H]12` [Scopolamine hydrochloride] are within error of each other in growth: 0.194 ± 0.018 for the first, 0.201 ± 0.031 for the second.

same assay, conditions: arabinose induction (level): Low; compound 0.1 mM; raw OD600 reference: median of DMSO wells 0.227, cell-free background 0.041

`CN(C)C(=O)Oc1cc(OC(=O)N(C)C)cc(C(O)CNC(C)(C)C)c1` (stereo not given) [Bambuterol hydrochloride] and `CCn1cc(C(=O)O)c(=O)c2cc3c(cc21)OCO3` [Oxolinic acid] are within error of each other in growth: 0.211 ± 0.025 for the first, 0.208 ± 0.054 for the second.

`CC(=O)O[C@H]1C[C@H](O[C@H]2[C@@H](O)C[C@H](O[C@H]3[C@@H](O)C[C@H](O[C@H]4CC[C@@]5(C)[C@H](CC[C@@H]6[C@@H]5C[C@@H](O)[C@]5(C)[C@@H](C7=CC(=O)OC7)CC[C@]65O)C4)O[C@@H]3C)O[C@@H]2C)O[C@H](C)[C@H]1O[C@@H]1O[C@H](CO)[C@@H](O)[C@H](O)[C@H]1O` [Lanatoside C] and `C[C@]12CC[C@H](O)C[C@H]1CC[C@@H]1[C@@H]2C[C@@H](O)[C@]2(C)[C@@H](C3=CC(=O)OC3)CC[C@]12O` [Digoxigenin] are within error of each other in growth: 0.233 ± 0.03 for the first, 0.244 ± 0.0061 for the second.

Going from `CN[C@@H]1C[C@@H](c2ccc(Cl)c(Cl)c2)c2ccccc21` [Indatraline hydrochloride] to `Cc1cc(C(C#N)c2ccc(Cl)cc2)c(Cl)cc1NC(=O)c1cc(I)cc(I)c1O` (stereo not given) [Closantel], the growth rises from 0.05117 ± 0.00042 to 0.0929 ± 0.01.

Going from `COc1cccc(C2(O)CCCCC2CN(C)C)c1` (stereo not given) [Tramadol hydrochloride] to `COc1ccc(C(=O)N2CCCC2=O)cc1` [Aniracetam], the growth rises from 0.202 ± 0.014 to 0.246 ± 0.011.

`NC(=O)CN1CCCC1=O` [Piracetam] and `CCC1(c2ccc(N)cc2)CCC(=O)NC1=O` (stereo not given) [Glutethimide, para-amino] are within error of each other in growth: 0.208 ± 0.028 for the first, 0.226 ± 0.041 for the second.

First: Fc1ccc(C(OCCN2CCN(CCCc3ccccc3)CC2)c2ccc(F)cc2)cc1
Second: CC[N+]1(C)CCCC(OC(=O)C(O)(c2ccccc2)c2ccccc2)C1 (stereo not given) [Pipenzolate bromide]
The growth of the first is lower: 0.0459 ± 0.00085 for the first, 0.263 ± 0.058 for the second.

Going from `CC[C@@H](CO)NC(=O)[C@@H]1C=C2c3cccc4[nH]cc(c34)C[C@H]2N(C)C1` [Methylergometrine maleate] to `CN1[C@@H]2CC[C@H]1C[C@@H](OC(=O)[C@H](CO)c1ccccc1)C2` [Hyoscyamine (L)], the growth rises from 0.156 ± 0.057 to 0.29 ± 0.023.

Compared with `C#C[C@]1(O)CC[C@H]2[C@@H]3CCC4=CC(=O)CCC4=C3C=C[C@@]21CC` [Gestrinone], `C[C@@H]1O[C@@H](O[C@@H]2C=C3CC[C@@H]4[C@H](CC[C@]5(C)[C@@H](c6ccc(=O)oc6)CC[C@]45O)[C@@]3(C)CC2)[C@H](O)[C@H](O)[C@H]1O` [Proscillaridin A] is lower in growth: 0.212 ± 0.013 for the first, 0.173 ± 0.019 for the second.

Compared with `CC(=O)OCC(=O)[C@H]1CC[C@H]2[C@@H]3CC[C@H]4C[C@H](O)CC[C@]4(C)[C@H]3C(=O)C[C@]12C` [Alfadolone acetate], `CC1C=CC=CCCC=CC=CC=CC=CC(OC2OC(C)C(O)C(N)C2O)CC2OC(O)(CC(O)C(O)CCC(O)CC(O)CC(O)CC(=O)OC(C)C(C)C1O)CC(O)C2C(=O)O` (stereo not given) [Nystatine] is higher in growth: 0.157 ± 0.03 for the first, 0.269 ± 0.051 for the second.

`O[C@@H]1CCCC[C@H]1N1CCC(c2ccccc2)CC1` [L(-)-vesamicol hydrochloride] and `CN1[C@@H]2C[C@@H](OC(=O)[C@H](CO)c3ccccc3)C[C@H]1[C@@H]1O[C@@H]12` [Scopolamine hydrochloride] are within error of each other in growth: 0.201 ± 0.015 for the first, 0.228 ± 0.03 for the second.
